Assay results taken from PubChem BioAssay (Tox21).
Results filed as inconclusive are left out. Where a call stands in place of a potency, no number is given. The source made the active and inactive calls. Calls follow the shape of the dose curve; as a rule, active = well fitted curve in the direction sought with a large enough effect in the repeat runs; inconclusive = weak or mixed curves; inactive = no such curve, though single readings can be large; an effect the other way counts as inactive or inconclusive.

Assay: A CellTox Green Cytotoxicity Assay to monitor cytotoxicity in HepG2 cells - 16 hour (AID 1224876); also: nearly all actives have a fitted effect of over 45% in size; also: potency is read from the fitted curve at half-maximal effect
Conditions: CellTox Green fluorescence; series mostly up to 76.8 µM
Outline: (§1)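 HepG2 cells were seeded together with the CellTox Green dye at 600 cells/well, left 5 h at 37 C/5% CO2, then given compounds in DMSO. Fluorescence from dye bound to dead-cell DNA was read repeatedly over 40 h of treatment at 37 C.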

Compound | Potency | cytotoxicity increase
CCC(=O)OC1(c2ccccc2)CCN(C)CC1 | inactive | –
CCCCOC(C)=O | inactive | –
COC1=CC(=O)O[C@@H](/C=C/c2ccccc2)C1 | inactive | –
CCC(C(N)=O)N1CCCC1=O (stereo not drawn) | inactive | –
O=C(O)CBr | inactive | –
CCCN1CCC[C@@H]2Cc3nc(N)ncc3C[C@H]21 | 21.3 µM (active) | –
CC(C)c1ccc(O)cc1 | inactive | –
CC1N=C(N)OC1c1ccccc1 (stereo not drawn) | inactive | –
CCCOc1nn(C(=O)NS(=O)(=O)c2ccccc2C(=O)OC)c(=O)n1C | inactive | –
COC(=O)[C@@H](N)CCCN/C(N)=N/[N+](=O)[O-] | inactive | –
CCN[C@@H](C)Cc1cccc(C(F)(F)F)c1 | inactive | –
CC(C)(C)C(=O)Cl | inactive | –
CCCOC(=O)Cc1ccc(OCC(=O)N(CC)CC)c(OC)c1 | inactive | –
Cc1ccc2c(c1)C1CN(C)CCC1N2 (stereo not drawn) | – | 12.2% [at 15.8 µM] (inactive)
C=CCN1CC[C@]23CCCC[C@H]2[C@H]1Cc1ccc(O)cc13 | inactive | –
CCOC1Oc2ccc(OS(C)(=O)=O)cc2C1(C)C (stereo not drawn) | inactive | –
Brc1c(Br)c(Br)c(Br)c(Br)c1Br | – | -7.6% [at 6.97 µM] (inactive)
CCOC(=O)C(SP(=S)(OC)OC)c1ccccc1 (stereo not drawn) | inactive | –
CC1NCCOC1c1ccccc1 (stereo not drawn) | inactive | –
CC(C)(N)Cc1ccc(Cl)cc1 | inactive | –
Oc1ccc2c3c1O[C@H]1[C@@H](O)C=C[C@H]4[C@@H](C2)NCC[C@@]341 | inactive | –
N[C@@H]1C[C@H]1c1ccccc1 | inactive | –
CCOC(=O)c1ncn2c1CN(C)C(=O)c1c(I)cccc1-2 | inactive | –
O=P(O)(O)c1ccccc1 | inactive | –
CCCCCCC1CCOC1=O (stereo not drawn) | inactive | –
Clc1cc2c(cc1Cl)Oc1cc(Cl)c(Cl)cc1O2 | – | -1.02% [at 0.29 µM] (inactive)
O=C(O)C(Br)(Br)Br | inactive | –
CCCN1CCC[C@@H]2Cc3[nH]ncc3C[C@H]21 | inactive | –

Assay: qHTS RealTime-Glo MT Cell Viability Assay in HepG2 cells - 32 hour (AID 1224877); also: nearly all actives have a fitted effect of over 55% in size
Conditions: RealTime-Glo luminescence; series mostly up to 76.8 µM
Outline: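 Cells + NanoLuc/prosubstrate dispensed (600 cells/well) → 5 h at 37 C/5% CO2 → compounds in DMSO transferred → 40 h incubation at 37 C, luminescence read at 0, 8, 16, 24, 32, 40 h.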

Compound | Potency | activity change, negative = cytotoxic
CCC(=O)OC1(c2ccccc2)CCN(C)CC1 | inactive | –
CCCCOC(C)=O | inactive | –
CCC(C(N)=O)N1CCCC1=O (stereo not drawn) | inactive | –
CCCN1CCC[C@@H]2Cc3nc(N)ncc3C[C@H]21 | inactive | –
CC(C)c1ccc(O)cc1 | inactive | –
CC1N=C(N)OC1c1ccccc1 (stereo not drawn) | inactive | –
CCCOc1nn(C(=O)NS(=O)(=O)c2ccccc2C(=O)OC)c(=O)n1C | inactive | –
COC(=O)[C@@H](N)CCCN/C(N)=N/[N+](=O)[O-] | inactive | –
O=c1[nH]oc2c1CCNC2 | inactive | –
CC(C)(C)C(=O)Cl | inactive | –
CCCOC(=O)Cc1ccc(OCC(=O)N(CC)CC)c(OC)c1 | inactive | –
C=CCN1CC[C@]23CCCC[C@H]2[C@H]1Cc1ccc(O)cc13 | inactive | –
O=C(Cl)C(Cl)Cl | inactive | –
CCOC1Oc2ccc(OS(C)(=O)=O)cc2C1(C)C (stereo not drawn) | inactive | –
CCOP(=S)(OCC)Oc1ccc(Cl)cc1Cl | inactive | –
CCC1(c2cccc(O)c2)CCCCN(C)C1 (stereo not drawn) | inactive | –
CCN[C@@H](C)Cc1ccccc1 | inactive | –
CC(C)(N)Cc1ccc(Cl)cc1 | inactive | –
Oc1ccc2c3c1O[C@H]1[C@@H](O)C=C[C@H]4[C@@H](C2)NCC[C@@]341 | inactive | –
N[C@@H]1C[C@H]1c1ccccc1 | inactive | –
CCOC(=O)c1ncn2c1CN(C)C(=O)c1c(I)cccc1-2 | inactive | –
O=P(O)(O)c1ccccc1 | inactive | –
CCCCCCC1CCOC1=O (stereo not drawn) | inactive | –
Clc1cc2c(cc1Cl)Oc1cc(Cl)c(Cl)cc1O2 | – | 1.14% [at 0.29 µM] (inactive)
CC(C)N(Cc1ccccc1)C(=O)C(C)(C)C | inactive | –
CCCN1CCC[C@@H]2Cc3[nH]ncc3C[C@H]21 | inactive | –

Assay: A CellTox Green Cytotoxicity Assay to monitor cytotoxicity in HepG2 cells - 24 hour (AID 1224878); also: nearly all actives have a fitted effect of over 45% in size; also: potency is read from the fitted curve at half-maximal effect
Conditions: CellTox Green fluorescence; series mostly up to 76.8 µM
Outline: as §1

Compound | Potency | cytotoxicity
CCC(=O)OC1(c2ccccc2)CCN(C)CC1 | inactive | –
CCCCOC(C)=O | inactive | –
COC1=CC(=O)O[C@@H](/C=C/c2ccccc2)C1 | inactive | –
CCC(C(N)=O)N1CCCC1=O (stereo not drawn) | inactive | –
CCCN1CCC[C@@H]2Cc3nc(N)ncc3C[C@H]21 | 21.3 µM (active) | –
CC(C)c1ccc(O)cc1 | inactive | –
CC1N=C(N)OC1c1ccccc1 (stereo not drawn) | inactive | –
CCCOc1nn(C(=O)NS(=O)(=O)c2ccccc2C(=O)OC)c(=O)n1C | inactive | –
COC(=O)[C@@H](N)CCCN/C(N)=N/[N+](=O)[O-] | inactive | –
CCN[C@@H](C)Cc1cccc(C(F)(F)F)c1 | inactive | –
CC(C)(C)C(=O)Cl | inactive | –
CCCOC(=O)Cc1ccc(OCC(=O)N(CC)CC)c(OC)c1 | inactive | –
Cc1ccc2c(c1)C1CN(C)CCC1N2 (stereo not drawn) | – | 11.8% [at 15.8 µM] (inactive)
C=CCN1CC[C@]23CCCC[C@H]2[C@H]1Cc1ccc(O)cc13 | inactive | –
O=C(Cl)C(Cl)Cl | inactive | –
CCOC1Oc2ccc(OS(C)(=O)=O)cc2C1(C)C (stereo not drawn) | inactive | –
Brc1c(Br)c(Br)c(Br)c(Br)c1Br | – | -0.215% [at 6.97 µM] (inactive)
CCOP(=S)(OCC)Oc1ccc(Cl)cc1Cl | inactive | –
CCC1(c2cccc(O)c2)CCCCN(C)C1 (stereo not drawn) | inactive | –
CCOC(=O)C(SP(=S)(OC)OC)c1ccccc1 (stereo not drawn) | inactive | –
CC1NCCOC1c1ccccc1 (stereo not drawn) | inactive | –
CC(C)(N)Cc1ccc(Cl)cc1 | inactive | –
Oc1ccc2c3c1O[C@H]1[C@@H](O)C=C[C@H]4[C@@H](C2)NCC[C@@]341 | inactive | –
N[C@@H]1C[C@H]1c1ccccc1 | inactive | –
CCOC(=O)c1ncn2c1CN(C)C(=O)c1c(I)cccc1-2 | inactive | –
CCCCCCC1CCOC1=O (stereo not drawn) | inactive | –
Clc1cc2c(cc1Cl)Oc1cc(Cl)c(Cl)cc1O2 | – | 2.11% [at 0.29 µM] (inactive)
O=C(O)C(Br)(Br)Br | inactive | –
CCCN1CCC[C@@H]2Cc3[nH]ncc3C[C@H]21 | inactive | –
